# Screen size: about 330,000 compounds; about 1,500 (0.45%) were called active. Roughly 6% stayed inconclusive and do not appear here. The list comes from a sample in which actives are over-represented; it also holds similar structures and randomly drawn compounds. Unmarked numbers belong to inactive results. The call rests on the fitted dose curve; tested in A549 cells.
# Assay: qHTS for Stage-Specific Inhibitors of Vaccinia Orthopoxvirus: Venus Reporter Primary qHTS; further: nearly all actives have a fitted effect of over 30% in size
# Settings: Vaccinia virus Venus reporter expression, fluorescence; series mostly up to 36.5 µM; activity change, negative = inhibition: at the top concentration
# On the % scale 0 is the no-effect control and ±100 the full control effect; potency means the concentration at half of the fitted maximal effect.
SMILES,"activity change, negative = inhibition",Potency
C#CCOCCOCCOCCNc1nc(N2CCN(C(=O)Cn3cc(CCO)nn3)CC2)nc(N2CCN(C(=O)[C@H](CCCCN)n3cc(CCCC)nn3)CC2)n1,7.77%,–
C=CC[C@@H](CC(=O)N[C@H](CO)Cc1ccccc1)C(=O)N[C@@H](COC(=O)[C@@H](CC=C)Cc1ccc(F)cc1)Cc1c[nH]c2ccccc12,-9.16%,–
COc1c(O)ccc2c1CN1CCc3cc4c(cc3C1C2)OCO4 (centres undefined),–,11.2 µM (active)
CCC(C)CN1C(=O)CSCC1(C)C(=O)NCc1ccccc1 (centres undefined),-10.8%,–
CCc1nc2c(OCc3ccc(F)c(F)c3)cccn2c1N(C)C(=O)c1ccco1,3.62%,–
COc1ccccc1Cc1c(-c2ccc(Cl)cc2)nc2c3ccccc3ccn12,-4.99%,–
CC(=CCOc1ccc2ccc(=O)oc2c1)C1=CC(=O)C(C)(C)O1,–,3.55 µM (active)
O=C(CSc1nc2ccccc2[nH]1)Nc1nc(-c2ccccc2)c(-c2ccccc2)o1,-7.22%,–
O=S(=O)(Nc1n[nH]c(C(F)(F)F)n1)c1ccccc1,-0.63%,–
N#Cc1cccc(NC(=O)c2cc(C3CCCCN3C(=O)CCc3ccccc3)on2)c1 (centres undefined),-6.64%,–
CN1CCN(c2ccc(NC(=O)c3cc(Cl)c4c(c3)OCCO4)cc2)CC1,-3.42%,–
Cc1cccc(-c2nnc(SC(C)C(=O)Nc3ccccc3)n2C)c1 (centres undefined),-13.2%,–
OC(CBr)C[n+]1cccc2cc(Br)ccc21 (centres undefined),–,inactive
C/C(=N\NC(=O)Cc1ccc(Br)cc1)c1cccnc1,-10.3%,–
COc1cc(OC)c(/C=C/c2ccnc3ccccc23)c(OC)c1,-21.1%,–
CN(N=O)c1ccc(C=C2c3ccccc3-c3ccccc32)cc1,-10.5%,–
Cc1c(CCO)sc[n+]1CC(=O)c1ccc2ccccc2c1,1.96%,–
C/C=C/NNC(=O)Cc1ccc(OC)cc1,–,10 µM (active)
CC1(C(=O)O)CCCN(C(=O)/C=C/c2ccccc2)C1 (centres undefined),-5.44%,–
Cc1ccc(S(=O)(=O)N2[C@@H](Cc3ccccc3)CO[C@H]2CC(=O)OCc2ccccc2)cc1,-15.6%,–
COC(=O)C1CCCCN1Cc1ccc2c(c1)CN(Cc1cc(OC)c3c(c1)OCO3)CCO2 (centres undefined),-4.65%,–
CN(Cc1ccccc1)c1ccc(/C=C/c2ccnc3ccccc23)cc1,-10.8%,–
COc1cc2nc(N3CCCN(C)CC3)nc(NC3CC3)c2cc1OC,-26.8%,–
COc1cccc(-c2nc(Nc3ccncc3)c3ccccc3n2)c1,19.3%,–
COc1ccc(C(NC(=O)C2CCN(CCCc3ccccc3)CC2)c2cccs2)cc1 (centres undefined),-17.3%,–

SMILES,"activity change, negative = inhibition",Potency
COC(=O)[C@@]12C[C@@H](CC(=O)NCc3cccc(C(F)(F)F)c3)C(=O)N(Cc3ccco3)C1=CCC(C)(C)C2,-29.1%,–
Cc1[nH]n(-c2cccc(Cl)c2)c(=O)c1-c1ccc(Cl)cc1,–,28.2 µM (active)
SCc1nc2ccc(Cl)cc2[nH]1,-13.3%,–
CC(C)C[C@H]1CN([C@@H](Cc2ccccc2)CN2CCC[C@@H]2CN2C(=O)C(=O)NC[C@@H]2Cc2ccc(O)cc2)C(=O)C(=O)N1CCc1ccccc1,-8.63%,–
Cc1cccc(N2CCN(c3ccc(NC(=O)/C=C\C(=O)O)cc3)CC2)c1,-0.657%,–
C#CCOCCOCCOCCNc1nc(N2CCN(C(=O)CCCCCCCCCCNC(=O)[C@H](CCCCN)n3cc(C)nn3)CC2)nc(N2CCN(C(=O)CCCCCCCCCCNC(=O)[C@H](CO)n3cc(CCCSC)nn3)CC2)n1,–,7.94 µM (active)
COc1ccc2c(C(=O)c3ccc(C)cc3)n(CCC(N)=O)[n+]([O-])c2c1,-5.46%,–
CN(C)CCNC(=O)Nc1cccc(Cl)c1Cl,-9.74%,–
COc1ccc(-c2ccc(C(=O)NCCN3CCOCC3)c3occc23)c(C)c1,-23.2%,–
S=c1[nH]c(=S)c2n[nH]nc2[nH]1,-10.3%,–
CN(O)C(=S)c1ccccc1,–,11.2 µM (active)
CC(C)C[C@H](NC(=O)Nc1cccc(C(F)(F)F)c1)C(=O)O,-0.745%,–
Cc1ccc(C)c(S(=O)(=O)N2CCN(c3ncnc4sccc34)CC2)c1,–,2.51 µM (active)
OCC(O)C(O)C(O)C(O)C=Nc1ccc(/C=C/c2ccnc3ccccc23)cc1 (centres undefined),2.54%,–
CC(C)OC(=O)c1ccc(COc2ccc3ccc(=O)oc3c2)o1,-3.73%,–
COc1ccc(/C=C/c2ccnc3ccccc23)cc1OC,-15.9%,–
COc1ccc(CC(=O)Nc2ccc(C(=O)NC(C)(C)C)cc2)cc1,-5.09%,–
CCOC(=O)N(C)c1c(CC)nc2c(OCc3ccccc3C(=O)OC)cccn12,-5.36%,–
COc1ccc(OCC(O)CNCCNc2nccc(C(F)(F)F)n2)cc1 (centres undefined),-14.2%,–
CCN1CCC(O)(/C=C/c2ccc(C)cc2)C(C(=O)/C=C/c2ccc(C)cc2)C1 (centres undefined),–,17.8 µM (active)
Cc1cccc(NC(=O)COC(=O)c2ccccc2OCc2cccc(Br)c2)c1,-15.5%,–
COc1ccc(NC(=O)c2cnc(NS(=O)(=O)c3ccccc3)nc2)cc1,-3.79%,–
C/C(=N\NC(=O)Cc1ccc(Cl)cc1)c1ccccn1,–,6.31 µM (active)
COc1ccc(C2=Nc3ccccc3NC(=O)C2N(C(=O)c2cc3ccccc3[nH]2)c2ccccc2)cc1 (centres undefined),9.83%,–
COC(=O)[C@]12CCCCC=C1N(Cc1ccco1)C(=O)[C@H](CC(=O)NCC1CCCCC1)C2,-1.07%,–

SMILES,"activity change, negative = inhibition",Potency
CCOC(=O)C1=CC[C@@H](c2ccccc2)N(S(=O)(=O)c2ccc(C)cc2)[C@H]1c1ccc(CC)cc1,2.38%,–
N#Cc1ccc(C(C(=O)NCc2ccccc2)n2c(=O)c(-c3ccco3)nc3ccccc32)cc1 (centres undefined),-0.43%,–
CCCCn1nnnc1C(c1cccc(OC)c1OC)N1CCN(C/C=C/c2ccccc2)CC1 (centres undefined),-4.84%,–
C#CCOCCOCCOCCNc1nc(N2CCN(C(=O)[C@H](C(C)C)n3cc(CCO)nn3)CC2)nc(N2CCN(C(=O)[C@H]([C@@H](C)CC)n3cc(CCCN=C(N)N)nn3)CC2)n1,-7.34%,–
COC(=O)c1ccc(COc2ccc(/C=N/NC(=O)C(=O)Nc3ccc(OC)cc3)cc2OC)o1,4.27% [at 7.34 µM],–
O=C1CCN(Cc2ccc(-c3ccccc3)cc2)CCN1Cc1ccccn1,-10.9%,–
COc1ccc(CN(Cc2ccccc2)C(=O)c2ccc(O)cc2)cc1COc1ccc(NC(C)=O)cc1,-14.1%,–
CCCCCCCNc1ccc(/C=C/c2ccnc3ccccc23)cc1,14.6%,–
CN(Cc1cn(Cc2ccc(C(F)(F)F)cc2)nn1)C1CN(Cc2cn(Cc3ccc(C(F)(F)F)cc3)nn2)S(=O)(=O)C1 (centres undefined),-28%,–
COc1c(Cl)cc(Cl)cc1C(=O)Nc1cccc2cccnc12,0.266%,–
CO[C@H]1O[C@@H]2O[C@@]3(C)CC[C@@H]4[C@@H](C)CC[C@@H]([C@H]1C)[C@@]24OO3,-8.19%,–
COC1=C(N2CCOCC2)C(=O)c2ccccc2C1=O,5.75%,–
Cc1cccc(C)c1NC(=O)CN1CCN(c2ccc(F)cc2)CC1,9.83%,–
COC(=O)c1ccc(NC(=O)CSc2nnc(CNc3ccc(OC)cc3)n2C)cc1,–,12.6 µM (active)
Cc1cc(Br)cn2c(Cc3ccccc3C(F)(F)F)c(C3CCCCC3)nc12,-2.66%,–
Cc1ccc(CCC(=O)Nc2ncc(Cc3cc(Cl)ccc3Cl)s2)o1,–,4.47 µM (active)
Cc1cccc(NC(=O)c2nnn(-c3cccc(C(F)(F)F)c3)c2N)c1,-9.05%,–
CC[C@H]1CN2CCc3cc(OC)c(OC)cc3[C@@H]2C[C@@H]1C[C@H]1NCCc2cc(OC)c(OC)cc21,–,0.562 µM (active)
O=C(c1ccc(C(F)(F)F)cc1)N1CCC(=O)N([C@H](COCc2ccccc2)Cc2ccccc2)CC1,-11.3%,–
CC(C)C[C@H](CO)Nc1nc(N(C)c2cccc(Cl)c2)c2ncn(C(C)C)c2n1,-28.6%,–
C#CCOCCOCCOCCNc1nc(N2CCN(C(=O)Cn3cc(CCCCN)nn3)CC2)nc(N2CCN(C(=O)[C@H](CCCCN)n3cc(CCC(=O)O)nn3)CC2)n1,-4.71%,–
CCCCC(=O)N/N=C/c1c(O)n(CC)c(=S)n(CC)c1=O,–,12.6 µM (active)
CCCc1c(-c2ccccc2F)ncn1Cc1ccccc1OC,-12.8%,–
COc1cc(CNc2ncnc3c2ncn3[C@H]2CN(Cc3cccs3)C[C@@H](CO)O2)cc(OC)c1OC,-6.64%,–
CCOc1ccc(-c2cc(C(=O)N/N=C/c3ccc(O)cc3)c3ccccc3n2)cc1,0%,–

SMILES,"activity change, negative = inhibition",Potency
O=[N+]([O-])c1ccc(/C=C/c2ccc3cccnc3c2)cc1,-27.2%,–
CCOc1ccc(CCN2C(=S)N([C@@H](CC(C)C)CN3CCC[C@@H]3CN3C(=S)NC[C@@H]3Cc3ccc(O)cc3)C[C@@H]2CC(C)C)cc1,-12.4%,–
S=C(c1ccccc1)N1CCCC1,-10.5%,–
CCOc1ccc2nc(N3CCCN(CCCn4cccn4)CC3)nc(C)c2c1,-19.6%,–
COC1CC(OC2CC[C@@]3(C=O)C4CC[C@]5(C)C(C6=CC(=O)OC6)CC[C@@]5(O)C4CC[C@]3(O)C2)OC(C)C1O (some centres undefined),–,0.282 µM (active)
CCC(C(=O)NCc1ccccc1)n1c(Cc2cc(F)cc(F)c2)nc2ccccc21 (centres undefined),-13.7%,–
CCCc1ccc(OCc2ccc(C(=O)N/N=C/c3cccc([N+](=O)[O-])c3)o2)c(OC)c1,–,7.08 µM (active)
CN(CC(=O)O)C(=O)c1ccccc1,-1.7%,–
C#CCOCCOCCOCCNc1nc(N2CCN(C(=O)CCCCCCCCCCNC(=O)[C@H]([C@@H](C)CC)n3cc(CCCCN=C(N)N)nn3)CC2)nc(N2CCN(C(=O)CCCCCCCCCCNC(=O)[C@H](CO)n3cc(CCCSC)nn3)CC2)n1,–,15.8 µM (active)
Cc1csc(NCC(=O)c2c[nH]c3ccccc23)n1,-23%,–
CCCNC(=O)C1(C)CCN1C(=O)Cc1ccc(-c2ccccc2)cc1 (centres undefined),-8.6%,–
CCOP(=O)(OCC)C(Cc1ccccc1)N=C(c1ccccc1)c1ccccc1 (centres undefined),11.1%,–
COc1ccc(OC)c(Cc2nnc(CCC(=O)NC3CCCC3)o2)c1,-24.9%,–
CCCCCc1c(-c2cccc(Br)c2)ncn1CCc1ccccc1OC,0.147%,–
CN(C)C1=C2C=CC=CC2/C(=C2/C=Cc3ccccc32)C=C1 (centres undefined),-11.3%,–
COc1ccc(/C=C2\SC(=S)N(CCC(=O)N3CCOCC3)C2=O)cc1OC,-26.8%,–
COc1ccc(OC)c(Cc2cnc3nc(N)nc(N)c3c2C)c1,–,1.12 µM (active)
C/C(=N\NC(=O)c1ccccc1F)c1ccccn1,-13.5%,–
NCCCCC(C(=O)O)N(C(=O)OCc1ccccc1)C(=O)OCc1ccccc1 (centres undefined),-4.22%,–
CCOC(=O)c1cc2cc(OC)ccc2n1C1CCN(C)CC1,-26.8%,–
CCOc1ccc(NC(=O)CSc2nnc3c(n2)[nH]c2ccc(S(=O)(=O)N4CCOCC4)cc23)cc1,-23.5%,–
CCOc1ccc(/C=N/NC(N)=S)cc1,–,1 µM (active)
CCC(C)(O)C(=O)OC1C(=O)OC2CC3C(C)=CC(=O)C(O)C3(C)C3C4(O)OCC23C1C(C)C4O (centres undefined),–,0.316 µM (active)
CCOC(=O)c1ccn(S(=O)(=O)c2ccc(C)cc2)c1-c1ccccc1,-2.99%,–
